Shown are actives, neighbours in structure and some others; about 0.92% of the full set was active somewhere.
WRN helicase inh-1: inhibitors of human WRN helicase; 0.46% of 360,000 active; Potency, µM (top dose mostly 114 µM), usual class: inhibitors; Q14191; WRN helicase unwinding, fluorescent forked duplex, kinetic; also: nearly all actives have a fitted effect of over 55% in size
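Fluorescence dequenching readout, ex 525 nm/em 598 nm, kinetic mode: forked duplex DNA (100 nM final) with adjacent fluorophore and quencher unwound by WRN (20 nM final) with 2 mM ATP. Compound preincubation 15 min, room temperature.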
BLM helicase inh-1: Bloom syndrome helicase (human) inhibition; P54132; recombinant BLM DNA unwinding, fluorescence dequenching; Potency, µM (titrated, usually from 56.1 µM), most hits filed as inhibitors; 0.2% of 350,000 active; AID 2528; also: nearly all actives have a fitted effect of over 35% in size
L3MBTL1 inh-1: blocks human L3MBTL1. Q9Y468. AlphaScreen L3MBTL1–H3K9me1 peptide binding. Potency, µM (series often up to 57.1 µM), hits mostly inhibitors. 0.66% of 230,000 active. AID 485360; also: nearly all actives have a fitted effect of over 60% in size
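First, the protein-peptide complex forms for 30 min at room temperature (L3MBTL1 50 nM, biotinylated H3K9me1 peptide 75 nM). Next, compounds are pin-transferred and incubated 30 min. Finally, AlphaScreen beads are added and read after 30 min.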
APEX1 inh: inhibitors of human APE1 endonuclease; P27695; AID 2517; Potency, µM (doses to about 65.8 µM), most hits filed as inhibitors; recombinant APE1, TAMRA/BHQ-2 abasic DNA cleavage fluorescence; 0.35% of 350,000 active; also: nearly all actives have a fitted effect of over 55% in size
Target sequence (P27695 whole entry, looked up): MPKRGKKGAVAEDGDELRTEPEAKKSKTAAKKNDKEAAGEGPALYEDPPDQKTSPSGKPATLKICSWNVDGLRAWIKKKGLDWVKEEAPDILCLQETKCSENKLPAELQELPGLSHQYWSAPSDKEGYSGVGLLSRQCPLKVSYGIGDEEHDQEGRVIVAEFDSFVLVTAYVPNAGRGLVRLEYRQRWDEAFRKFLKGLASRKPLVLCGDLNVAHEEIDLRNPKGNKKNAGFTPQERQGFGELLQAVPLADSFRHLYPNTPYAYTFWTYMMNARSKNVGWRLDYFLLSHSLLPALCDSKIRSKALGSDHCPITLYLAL
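Activity was derived from the fluorescence gain between first and third kinetic reads (60 s intervals, ex 525/em 598 nm) after 50 nM THF-abasic TAMRA/BHQ-2 duplex was added to 0.75 nM APE1 preincubated 15 min with compound.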
RECQ1 inh-1: RECQ1 (human) helicase inhibition; P46063; AID 2549; RECQ1 DNA unwinding, red fluorescence kinetic read; Potency, µM (series often up to 57.3 µM), actives largely listed as inhibitors; 0.54% of 240,000 active; also: nearly all actives have a fitted effect of over 30% in size
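RECQ1T1 50 nM; forked duplex (20 bp + 30-nt ss tails) 200 nM, ATP 2 mM final; pH 8.0, 2 mM MgCl2, 2.5 ug/ml poly(dI-dC); 15 min compound preincubation; discontinuous kinetic read over 2 h at RT.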
RECQ1 inh conf: confirmation of human RECQ1 helicase inhibitors | shares compounds with RECQ1 inh-1 | RECQ1 helicase DNA unwinding, fluorescence | Potency, µM (titrated, usually from 229 µM), hits mostly inhibitors | 28% of 610 active | AID 2708; also: nearly all actives have a fitted effect of over 45% in size
ADP FP counter: displaces ADP in a fluorescence polarization counter-screen for RECQ1 hits | shares compounds with RECQ1 inh-1 | ADP fluorescence polarization displacement counterscreen | Potency, µM (titrated, usually from 228 µM), hits mostly inhibitors | 27% of 530 active | AID 2711; also: nearly all actives have a fitted effect of over 45% in size
RECQ1 inh-2: blocks human RECQ1 DNA unwinding; recombinant RECQ1 DNA unwinding, red fluorescence; 15% of 1,100 active; Potency, µM (titrated, usually from 119 µM), most hits filed as inhibitors; shares compounds with RECQ1 inh-1; AID 504841; also: nearly all actives have a fitted effect of over 50% in size
L3MBTL1 inh-2: validation of human L3MBTL1 methyl-lysine binding inhibitors. shares compounds with L3MBTL1 inh-1. L3MBTL1 methyl-lysine binding inhibition, biochemical qHTS. Potency, µM, actives largely listed as inhibitors. 91% of 500 active; also: nearly all actives have a fitted effect of over 70% in size
L3MBTL1 ctr: interferes with AlphaScreen signal in L3MBTL1 counterscreen; shares compounds with L3MBTL1 inh-1; AlphaScreen counterscreen, signal inhibition; Potency, µM (top dose mostly 57.1 µM), actives largely listed as inhibitors; 500 tested, under 10 active
WRN helicase inh-2: WRN helicase inhibition, cherry-pick retest; AID 720497; WRN helicase DNA unwinding, fluorescence kinetic; Potency, µM (titrated, usually from 57.1 µM), usual class: inhibitors; 63% of 610 active; shares compounds with WRN helicase inh-1; also: nearly all actives have a fitted effect of over 65% in size
TO DNA binding: counter-screen for WRN helicase inhibitors: DNA binding. Potency, µM (series often up to 57.1 µM), hits mostly inhibitors. thiazole orange DNA binding displacement, fluorescence. shares compounds with WRN helicase inh-1. 10% of 610 active;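 also: drop in dye fluorescence marks compound binding to DNA; nearly all actives have a fitted effect of over 60% in size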
BLM helicase inh-2: BLM helicase inhibition, WRN selectivity check. Potency, µM (series often up to 57.1 µM), most hits filed as inhibitors. shares compounds with WRN helicase inh-1. 60% of 610 active. AID 720503. Recombinant BLM helicase DNA unwinding, red fluorescence; also: nearly all actives have a fitted effect of over 60% in size
Hits are given with their value. Calls follow the shape of the dose curve; as a rule, active = well fitted curve in the direction sought with a large enough effect; inconclusive = small, poorly fitted or top-dose-only effect, or another doubt; inactive = no such curve, though single readings can be large; an effect the other way counts as inactive or inconclusive.

Results for COc1cc(-c2nnc(SCc3cc(=O)oc4cc(O)c(O)cc34)o2)cc(OC)c1OC ?
WRN helicase inh-1: 10µM; BLM helicase inh-1: 10µM; APEX1 inh: 2µM; RECQ1 inh-1: 1.78µM; RECQ1 inh conf: 3.55µM; ADP FP counter: 126µM; RECQ1 inh-2: inconclusive; WRN helicase inh-2: 2.41µM; TO DNA binding: 19.2µM; BLM helicase inh-2: 0.961µM

How did O=C(CCN1C(=O)S/C(=C\c2ccccc2)C1=O)Nc1ccc(S(=O)(=O)Nc2nccs2)cc1 do in these assays?
WRN helicase inh-1: inconclusive; BLM helicase inh-1: inactive; L3MBTL1 inh-1: inactive; APEX1 inh: inactive; RECQ1 inh-1: inactive; WRN helicase inh-2: inconclusive; TO DNA binding: inconclusive; BLM helicase inh-2: inconclusive

How did COC(=O)C1=C(C)N(c2ccc(C(=O)OC)cc2)C(=O)C1 do in these assays?
WRN helicase inh-1: inactive; BLM helicase inh-1: inactive; L3MBTL1 inh-1: inactive; APEX1 inh: inactive; RECQ1 inh-1: inactive

What do the screens show for `COc1ccccc1OCc1nnc(SCC(=O)NCc2ccco2)n1Cc1ccco1`?
WRN helicase inh-1: inconclusive; BLM helicase inh-1: inactive; L3MBTL1 inh-1: inconclusive; APEX1 inh: inconclusive; RECQ1 inh-1: inactive; WRN helicase inh-2: 19µM; TO DNA binding: inactive; BLM helicase inh-2: 12µM

What do the screens show for `CCN1C(=O)[C@@H]2[C@H](C1=O)[C@@H]1C[C@H]3C(=O)N(CC)C(=O)[C@H]3[C@@H]3C1=C(C(=O)N1C(=O)O/C(=N\CC4CC4)[C@]31C)[C@@H]2C`?
BLM helicase inh-1: inactive; APEX1 inh: inactive; RECQ1 inh-1: inactive

What do the screens show for `Cc1cccc(NS(=O)(=O)c2ccc3[nH]c(=O)oc3c2)c1C`?
WRN helicase inh-1: inactive; L3MBTL1 inh-1: inactive; APEX1 inh: inactive

What do the screens show for `C=CCSC1=N/C(=C\C=C\c2ccco2)C(=O)S1`?
WRN helicase inh-1: 31.6µM; BLM helicase inh-1: inconclusive; L3MBTL1 inh-1: 2.82µM; APEX1 inh: 10µM; RECQ1 inh-1: 12.6µM; RECQ1 inh conf: 44.7µM; ADP FP counter: 14.1µM; RECQ1 inh-2: inconclusive; WRN helicase inh-2: 19.2µM; TO DNA binding: 24.1µM; BLM helicase inh-2: 5.41µM

What do the screens show for `CCn1c(=O)c2sccc2n2c(CCCC(=O)N3CCN(c4cc(C)ccc4C)CC3)nnc12`?
BLM helicase inh-1: inactive

What do the screens show for `O=C1NC(=Nc2ccc(O)cc2)S/C1=C\C=C\c1ccco1`?
WRN helicase inh-1: inconclusive; BLM helicase inh-1: inactive; L3MBTL1 inh-1: 15.8µM; APEX1 inh: inconclusive; RECQ1 inh-1: inconclusive; RECQ1 inh-2: inconclusive; L3MBTL1 inh-2: 13.4; L3MBTL1 ctr: inactive; WRN helicase inh-2: 19.2µM; TO DNA binding: inconclusive; BLM helicase inh-2: 21.5µM

Results for O=C(CSc1n[nH]c(-c2ccccc2)n1)c1ccc(O)c(O)c1 ?
WRN helicase inh-1: 16µM; BLM helicase inh-1: inactive; L3MBTL1 inh-1: inconclusive; APEX1 inh: inconclusive; RECQ1 inh-1: 20µM; RECQ1 inh-2: inconclusive; WRN helicase inh-2: 19µM; TO DNA binding: inactive; BLM helicase inh-2: 19µM

What do the screens show for `OC[C@@H]1O[C@H](O)[C@H](O)[C@@H](O)[C@@H]1O`?
BLM helicase inh-1: inactive; APEX1 inh: inactive; RECQ1 inh-1: inactive

Results for COc1cc(/C=C2\CCc3c2nc2ccccc2c3C(=O)O)cc(OC)c1OC ?
WRN helicase inh-1: 32µM; BLM helicase inh-1: 14µM; L3MBTL1 inh-1: 4µM; APEX1 inh: 25µM; RECQ1 inh-1: 10µM; RECQ1 inh conf: 22µM; ADP FP counter: inactive; RECQ1 inh-2: inconclusive; L3MBTL1 inh-2: 1.5; L3MBTL1 ctr: inactive; WRN helicase inh-2: 19µM; TO DNA binding: inconclusive; BLM helicase inh-2: 19µM

Results for O=C(c1ccccc1)c1ccc2nc(-c3ccco3)c(-c3ccco3)nc2c1 ?
WRN helicase inh-1: 16µM; BLM helicase inh-1: 14µM; L3MBTL1 inh-1: 7.9µM; APEX1 inh: inconclusive; RECQ1 inh-1: inconclusive; L3MBTL1 inh-2: 7.5; L3MBTL1 ctr: inactive; WRN helicase inh-2: 15µM; TO DNA binding: 24µM; BLM helicase inh-2: 8.6µM

Results for Cc1cc(C)c2nc(-c3ccccn3)cc(C(=O)Nc3ccc(S(=O)(=O)Nc4onc(C)c4C)cc3)c2c1 ?
WRN helicase inh-1: 39.8µM; BLM helicase inh-1: inconclusive; L3MBTL1 inh-1: inconclusive; APEX1 inh: inconclusive; RECQ1 inh-1: inconclusive; RECQ1 inh-2: inconclusive; WRN helicase inh-2: 15.2µM; TO DNA binding: inconclusive; BLM helicase inh-2: 6.81µM

What do the screens show for `OC(c1ccccn1)(c1ccccn1)c1ccccn1`?
WRN helicase inh-1: inactive; BLM helicase inh-1: inactive; L3MBTL1 inh-1: 15.8µM; APEX1 inh: inactive; RECQ1 inh-1: inactive; L3MBTL1 inh-2: 21.2; L3MBTL1 ctr: inactive

What do the screens show for `CN1CCN(Cc2cc(Cl)c3cccnc3c2OC(=O)c2cccs2)CC1`?
WRN helicase inh-1: inactive; BLM helicase inh-1: inactive; L3MBTL1 inh-1: inactive; APEX1 inh: inactive; RECQ1 inh-1: inactive

What do the screens show for `C/C(C/C(C)=C1/SC(=S)NC1=O)=C1\SC(=S)NC1=O`?
WRN helicase inh-1: 28µM; BLM helicase inh-1: inactive; APEX1 inh: inconclusive; RECQ1 inh-1: 14µM; RECQ1 inh conf: inconclusive; WRN helicase inh-2: 3.8µM; TO DNA binding: inactive; BLM helicase inh-2: inconclusive

What do the screens show for `Cc1ccc(Cl)cc1Nc1nc(N2CCOCC2)nc(N2CCOCC2)n1`?
WRN helicase inh-1: inactive; BLM helicase inh-1: inactive; APEX1 inh: inactive

How did O=C(CN(Cc1ccccc1)S(=O)(=O)c1ccccc1)N/N=C/c1ccccc1[N+](=O)[O-] do in these assays?
WRN helicase inh-1: inactive; BLM helicase inh-1: inactive; L3MBTL1 inh-1: inactive; APEX1 inh: inactive; RECQ1 inh-1: inactive; RECQ1 inh conf: inactive; ADP FP counter: inactive

Source: PubChem
